One test concerns the target Albumin (Bos taurus) (UniProt P02769). As to the kind of experiment: bovine serum albumin binders on microarray, profiling panel, artefact control for SMM control protein annotation, biochemical, small-molecule microarray, Alexa647 label, 635/667 nm fluorescence (AID 1118).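 Note: score merges 667 nm emission intensity and signal-to-noise per printed compound spot.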 The note with it: BSA-A647 binding, fluorescence 635 nm, higher = more signal.
A short description of test [1]: small-molecule microarray binders of probe aXIP, primary screen, biochemical, NeuroSMM set, 635/667 nm fluorescence (AID 1119).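 Note: probe is the protein aXip251-270 applied at 1 µg/mL to compound-printed slides; binding of probe to printed compounds measured as 667 nm fluorescence plus signal to noise.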 The conditions noted are these: higher = more signal, called active from +8 up or from −8 down.
A short description of test [2]: small-molecule binders of probe aNOTCH3, primary screen, biochemical, small-molecule microarray, 635/667 nm fluorescence (AID 1120).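 Note: probe is a biotin-tagged antibody raised against NOTCH3 rather than NOTCH3 protein; score merges spot fluorescence near 667 nm with spot signal to noise.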 The conditions noted are these: higher = more signal.
Test [3] can be described thus: small-molecule binders of probe aNOTCH2, primary screen, biochemical, small-molecule microarray, 635/667 nm fluorescence (AID 1121).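 Note: score merges feature fluorescence read at 667 nm with its signal to noise.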 The conditions noted are these: higher = more signal.
Test [4] deals with Carbonic anhydrase 2 (Homo sapiens) (UniProt P00918). As to the kind of experiment: CAII small-molecule binders, profiling panel, biochemical, small-molecule microarray, Alexa647-labelled CAII (AID 1122). The conditions noted are these: CAII-A647 binding fluorescence, higher = more signal.
Test [5] in a line: COS7 lysate on small-molecule microarray, probe aHis, 635 nm (AID 1123).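 Note: z-score combines 667nm fluorescence intensity with signal-to-noise per printed compound spot.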 The note with it: COS7 cell lysate, fluorescence, higher = more signal.
A short description of test [6]: compound binding in COS7 lysate, probe aLAP1, primary screen, cell lysate, small-molecule microarray (AID 1124).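 Note: lysate comes from COS7 cells expressing LAP1 and is applied at 0.3 µg/mL; score merges spot fluorescence near 667 nm with signal-to-noise over triplicate slides.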 The conditions noted are these: probe aLAP1, fluorescence, higher = more signal.
The subject of the next test is Sam68 (KHDRBS1). Nature of the test: Sam68 small-molecule binders, primary screen, biochemical, small-molecule microarray, 635 nm fluorescence (AID 1125).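 Note: score merges 667 nm channel intensity with signal to noise over triplicate slides.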 The conditions noted are these: small-molecule microarray binding, higher = more signal.
The test system of test [7] is Chordin-like protein 2 (CHRDL2). As to the kind of experiment: CHRDL2 small-molecule binders, primary screen, biochemical, small-molecule microarray, 635 nm fluorescence (AID 1126).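 Note: printed compound slides probed with Chrdl2 protein at 4 µg/mL for 1 h at 4 C; score merges 667 nm emission intensity with signal to noise over three replicate slides.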 The conditions noted are these: small-molecule microarray binding, fluorescence 635 nm; higher = more signal.
Test [8] deals with Concanavalin-A (Canavalia ensiformis) (UniProt P02866). As to the kind of experiment: ConA small-molecule binders, primary screen, artefact control for SMM control protein annotation, biochemical, small-molecule microarray, Alexa647 label, 635 nm (AID 1127).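 Note: z combines 667 nm emission intensity with signal-to-noise across three replicate slides.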 The note with it: ConA-A647 binding fluorescence, higher = more signal.
Test [9] can be described thus: anti-His antibody binders, primary screen, artefact control for SMM control protein annotation, biochemical, small-molecule microarray, 635 nm fluorescence (AID 1128).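 Note: score merges feature fluorescence with signal-to-noise for each printed compound spot.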 The conditions noted are these: anti-His Alexa647 antibody binding, higher = more signal.
The test system of test [10] is Human papillomavirus type 1a E7 protein (residues 1-88). As to the kind of experiment: HPV1a E7 small-molecule binders, primary screen, biochemical, small-molecule microarray, residues 1-88, 635 nm (AID 1129). The conditions noted are these: small-molecule microarray binding, fluorescence 635 nm; higher = more signal.
Test [11] addresses Focal adhesion kinase 1 (Homo sapiens) (UniProt Q05397). As to the kind of experiment: small-molecule microarray binders of FAK, primary screen, biochemical, 635/667 nm fluorescence, BSA, DTT (AID 1130).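 Note: composite of spot emission at 667 nm and signal to noise over triplicate slides.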 The note with it: PTK2 binding, 635 nm fluorescence, higher = more signal.
The subject of test [12] is Fibrinogen (Alexa647-labelled). As to the kind of experiment: fibrinogen binders on compound microarrays, profiling panel, artefact control for SMM control-protein annotation, biochemical, small-molecule microarray, 635/667 nm fluorescence (AID 1131).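 Note: z-score merges 667 nm fluorescence with per-spot signal-to-noise over triplicate slides.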 The note with it: fibrinogen-A647 binding fluorescence, higher = more signal.
For test [13], the target named is Follistatin (Homo sapiens) (UniProt P19883). As to the kind of experiment: follistatin binders on small-molecule microarrays, primary screen, biochemical, small-molecule microarray, 635/667 nm fluorescence (AID 1132). The conditions noted are these: FST binding, 635 nm fluorescence, higher = more signal.
For test [14], the target named is Fibroblast growth factor 2 (Homo sapiens) (UniProt P09038). As to the kind of experiment: FGF2 binders on small-molecule microarrays, primary screen, biochemical, small-molecule microarray, 635/667 nm fluorescence (AID 1133). The note with it: small-molecule microarray binding, FGF2, fluorescence 635/667; higher = more signal.
A short description of test [15]: mitochondrial membrane potential change in A549 cells, profiling panel, cell-based, JC-1 fluorescence, basal, 24 h, 100 nL (AID 1138).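 Note: A549 lung adenocarcinoma cells under basal conditions with no added stimulus; test concentration not given here.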 The conditions noted are these: higher = more signal.
The next test concerns Lefty1. As to the kind of experiment: Lefty1 binders on small-molecule microarrays, primary screen, biochemical, small-molecule microarray, 635/667 nm fluorescence (AID 1139). The note with it: small-molecule microarray binding, fluorescence 635/667; higher = more signal.
Test [16] concerns wheat germ agglutinin (Triticum aestivum), Alexa647-labelled. Nature of the test: wheat germ agglutinin binders on compound microarrays, profiling panel, artefact control for SMM control-protein annotation, biochemical, small-molecule microarray, 635/667 nm fluorescence (AID 1140).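 Note: score merges 667 nm feature emission with signal to noise over triplicate slides.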 The note with it: WGA-A647 binding, 635 nm fluorescence, higher = more signal.
Test [17] deals with Luciferin 4-monooxygenase (Photinus pyralis) (UniProt P08659). Nature of the test: firefly luciferase enzyme inhibitors, primary screen, biochemical, luminescence, purified enzyme, 2006 set (AID 1141).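 Note: cell-free assay with purified firefly luciferase at 100 ng per well in PBS; test concentration not given here.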 The conditions noted are these: SteadyGlo luminescence, 30 min, higher = more signal, called active from +8 up or from −8 down.

SMILES strings stand for the structures. The source made the active and inactive calls.

From PubChem BioAssay come the findings set out here.

Fibroblast growth factor 2 (Homo sapiens), sequence (P09038 whole entry, looked up): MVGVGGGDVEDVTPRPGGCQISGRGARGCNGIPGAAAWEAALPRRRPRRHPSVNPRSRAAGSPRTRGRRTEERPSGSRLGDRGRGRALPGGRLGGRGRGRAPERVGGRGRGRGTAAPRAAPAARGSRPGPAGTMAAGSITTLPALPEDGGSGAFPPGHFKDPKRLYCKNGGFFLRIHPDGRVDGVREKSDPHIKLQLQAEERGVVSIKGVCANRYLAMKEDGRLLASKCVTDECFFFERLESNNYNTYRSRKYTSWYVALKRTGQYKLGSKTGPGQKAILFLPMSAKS
Luciferin 4-monooxygenase (Photinus pyralis), sequence (P08659 whole entry, looked up): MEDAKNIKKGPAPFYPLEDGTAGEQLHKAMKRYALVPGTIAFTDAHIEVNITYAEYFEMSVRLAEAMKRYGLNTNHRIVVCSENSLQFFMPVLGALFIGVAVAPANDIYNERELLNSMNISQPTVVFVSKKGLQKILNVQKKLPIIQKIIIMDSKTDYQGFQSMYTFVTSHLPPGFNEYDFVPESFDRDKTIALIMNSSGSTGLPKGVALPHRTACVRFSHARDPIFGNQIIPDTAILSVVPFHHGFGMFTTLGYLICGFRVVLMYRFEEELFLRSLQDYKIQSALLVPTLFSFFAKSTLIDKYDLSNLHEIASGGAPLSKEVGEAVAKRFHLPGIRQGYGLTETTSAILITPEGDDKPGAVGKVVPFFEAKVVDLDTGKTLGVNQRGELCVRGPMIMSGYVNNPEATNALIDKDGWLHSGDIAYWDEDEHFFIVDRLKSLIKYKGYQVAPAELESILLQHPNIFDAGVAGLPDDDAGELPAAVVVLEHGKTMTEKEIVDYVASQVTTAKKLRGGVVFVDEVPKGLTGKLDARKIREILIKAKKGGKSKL
Concanavalin-A (Canavalia ensiformis), sequence (P02866 whole entry, looked up): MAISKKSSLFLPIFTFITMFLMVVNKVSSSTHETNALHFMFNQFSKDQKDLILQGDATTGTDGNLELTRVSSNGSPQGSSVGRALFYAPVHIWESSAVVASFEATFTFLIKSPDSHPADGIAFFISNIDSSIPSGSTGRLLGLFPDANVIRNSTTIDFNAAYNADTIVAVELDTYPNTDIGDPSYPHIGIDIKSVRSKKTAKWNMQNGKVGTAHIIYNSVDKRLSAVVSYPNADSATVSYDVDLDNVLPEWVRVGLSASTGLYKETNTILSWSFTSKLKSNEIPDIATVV
Follistatin (Homo sapiens), sequence (P19883 whole entry, looked up): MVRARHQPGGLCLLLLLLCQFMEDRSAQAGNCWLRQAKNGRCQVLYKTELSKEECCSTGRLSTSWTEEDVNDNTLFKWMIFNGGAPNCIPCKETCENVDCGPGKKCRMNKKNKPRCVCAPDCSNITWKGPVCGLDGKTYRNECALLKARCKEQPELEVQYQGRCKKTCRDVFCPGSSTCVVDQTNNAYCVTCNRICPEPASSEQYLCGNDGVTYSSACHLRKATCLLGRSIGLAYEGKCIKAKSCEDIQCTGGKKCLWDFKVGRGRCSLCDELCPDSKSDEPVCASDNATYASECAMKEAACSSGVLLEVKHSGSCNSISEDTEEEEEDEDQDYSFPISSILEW
Focal adhesion kinase 1 (Homo sapiens), sequence (Q05397 whole entry, looked up): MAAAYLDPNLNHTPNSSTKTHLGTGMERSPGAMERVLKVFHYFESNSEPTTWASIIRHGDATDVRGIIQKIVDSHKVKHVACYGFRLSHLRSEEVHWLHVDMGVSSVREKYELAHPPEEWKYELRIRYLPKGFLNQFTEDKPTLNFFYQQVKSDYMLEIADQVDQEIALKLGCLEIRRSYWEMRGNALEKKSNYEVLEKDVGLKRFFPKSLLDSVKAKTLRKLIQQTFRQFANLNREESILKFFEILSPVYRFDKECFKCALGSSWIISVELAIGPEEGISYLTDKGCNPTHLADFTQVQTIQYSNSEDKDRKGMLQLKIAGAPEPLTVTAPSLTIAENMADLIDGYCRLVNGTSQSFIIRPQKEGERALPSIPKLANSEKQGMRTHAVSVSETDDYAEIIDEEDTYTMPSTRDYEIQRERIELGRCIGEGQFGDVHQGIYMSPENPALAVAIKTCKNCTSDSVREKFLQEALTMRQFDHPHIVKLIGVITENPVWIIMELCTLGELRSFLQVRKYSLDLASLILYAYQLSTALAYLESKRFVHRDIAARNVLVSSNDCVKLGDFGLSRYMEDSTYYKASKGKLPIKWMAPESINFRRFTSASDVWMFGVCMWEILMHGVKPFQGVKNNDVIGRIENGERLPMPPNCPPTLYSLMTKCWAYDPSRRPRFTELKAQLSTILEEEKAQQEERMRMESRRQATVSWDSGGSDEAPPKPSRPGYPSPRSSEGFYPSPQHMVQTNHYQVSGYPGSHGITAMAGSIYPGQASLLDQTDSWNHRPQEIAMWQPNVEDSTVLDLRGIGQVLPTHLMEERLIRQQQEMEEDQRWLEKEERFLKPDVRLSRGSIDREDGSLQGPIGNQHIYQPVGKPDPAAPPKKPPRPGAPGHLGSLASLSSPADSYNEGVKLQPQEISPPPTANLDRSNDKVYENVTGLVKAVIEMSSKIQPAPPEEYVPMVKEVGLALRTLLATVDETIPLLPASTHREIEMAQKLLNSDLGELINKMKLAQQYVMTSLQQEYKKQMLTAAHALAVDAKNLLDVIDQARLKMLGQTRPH
Albumin (Bos taurus), sequence (P02769 whole entry, looked up): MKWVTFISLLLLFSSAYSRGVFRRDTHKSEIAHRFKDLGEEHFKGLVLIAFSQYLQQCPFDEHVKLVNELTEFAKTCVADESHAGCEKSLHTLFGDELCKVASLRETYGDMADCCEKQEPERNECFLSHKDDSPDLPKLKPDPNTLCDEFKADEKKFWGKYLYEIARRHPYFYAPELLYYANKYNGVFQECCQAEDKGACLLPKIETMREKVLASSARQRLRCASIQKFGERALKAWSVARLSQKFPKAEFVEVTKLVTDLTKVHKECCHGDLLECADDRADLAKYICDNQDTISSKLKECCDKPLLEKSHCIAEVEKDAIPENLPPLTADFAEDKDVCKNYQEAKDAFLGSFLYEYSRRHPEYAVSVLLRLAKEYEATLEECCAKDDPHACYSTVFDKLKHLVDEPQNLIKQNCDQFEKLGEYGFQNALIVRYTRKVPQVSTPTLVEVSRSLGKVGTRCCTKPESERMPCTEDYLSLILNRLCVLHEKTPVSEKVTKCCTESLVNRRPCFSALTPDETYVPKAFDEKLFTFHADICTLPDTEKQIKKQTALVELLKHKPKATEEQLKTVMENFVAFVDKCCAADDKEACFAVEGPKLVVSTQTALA

With `COC(=O)C[C@H]1O[C@]2(C(=O)N(Cc3ccccc3)c3ccc(NC(C)=O)cc32)[C@@H](C)[C@@H]1[Si](C)(C)c1ccc(OC)cc1`, the composite z-score with Albumin (Bos taurus) is 0.298; in test [2], 0.0485; in test [3], -0.13; in test [4], 0.269; in test [5], 0.696; in test [6] it was 0.189. In addition, the composite z-score in the test on Sam68 (KHDRBS1) was 1.31; in [7], 0.48; in [8] it was 0.355; in [9], 0.242; in test [10], 0.822; in [11], -0.0722. Moreover, the composite z-score worked out at 0.483 in test [12]; 0.528 in [13]; 0.52 in test [14]; 0.68 with Lefty1; 0.657 in [16]. The composite Z-score in [1] was -0.114 (inactive). For the same compound, the figures for the z-score in test [15] and in test [17] were -0.922 and 0.531 (inactive), respectively.
With `N[C@@H](Cc1ccccc1)Cn1cc(-c2ccccc2)nn1`, the composite z-score in the test with Albumin (Bos taurus) was 0.656; in [2], 0.0879; in test [3], -0.053; in [4] it was -0.062; in test [5] it was 0.281; in test [6], 0.954. Moreover, the composite z-score in the test on Sam68 (KHDRBS1) is 0.406; in test [7], 0.53; in test [8] it was -0.109; in test [9] it was -0.0727; in test [10], 0.184; in test [11], -0.0983. Besides, the composite z-score was 0.274 in test [12]; 0.219 in test [13]; -0.311 in test [14]; -0.155 in the test with Lefty1; 0.441 in test [16]. For the same compound, in [1], the composite Z-score is -0.254 (inactive). Further, the z-score in test [15] was 0.805; in [17], -1.32 (inactive).
As to `CCCNC(=O)[C@@]1(c2ccc([N+](=O)[O-])cc2)CC(=O)N(CC23CC4CC(CC(C4)C2)C3)[C@@H]1c1ccc(CO)cc1`, the composite z-score in the test with Albumin (Bos taurus) is -0.161; in test [2] it was -0.255; in [3] it was -0.168; in test [4], 0.716; in test [5] it was 1.08; in [6] it was 1.88. In addition, the composite z-score was 0.591 in the test with Sam68 (KHDRBS1); -0.0438 in test [7]; 0.531 in [8]; 1.19 in test [9]; 1.04 in test [10]; 0.117 in test [11]. For the same compound, the composite z-score in test [12] is 0.356; in test [13], 0.509; in [14], 1.23; in the test with Lefty1 it was -0.197; in test [16], -0.109. Besides, in test [1], the composite Z-score was -0.639 (inactive). The values for the z-score in [15] and in [17] were 0.582 and 0.494 (inactive), respectively.
For the compound `COc1ccc([Si](C)(C)[C@@H]2[C@@H](CC(=O)N(CCO)Cc3ccccc3)O[C@]3(C(=O)N(C)c4ccccc43)[C@H]2C)cc1`, the composite z-score in the test with Albumin (Bos taurus) turned out to be 0.751; in test [2] it was 0.0964; in test [3], 0.0022; in test [4] it was 0.516; in [5] it was 0.855; in test [6] it was 0.0123. For the same compound, the composite z-score is 1.31 with Sam68 (KHDRBS1); 1.43 in test [7]; 1.12 in test [8]; 1.93 in [9]; 1.17 in [10]; 0.495 in test [11]. For the same compound, the composite z-score in test [12] was determined as 0.958; in test [13], 1.44; in [14] it was 1.4; with Lefty1, 1.45; in test [16], 1.17. Moreover, the composite Z-score in test [1] is 0.26 (inactive). Moreover, the z-score in test [15] was 0.194; in test [17], 0.0071 (inactive).
Consider `COc1ccc(C(=O)Nc2cccc(CN3C(=O)[C@@]4(O[C@@H](CCn5cc(CCO)nn5)[C@H]([Si](C)(C)c5ccc(OC)cc5)[C@H]4C)c4ccccc43)c2)cc1`, for which the composite z-score is -0.194 in the test with Albumin (Bos taurus); 0.149 in test [2]; -0.084 in [3]; 0.411 in test [4]; 0.733 in test [5]; -0.046 in test [6]. The composite z-score came out at 1.3 in the test with Sam68 (KHDRBS1); 1.05 in [7]; 1.08 in test [8]; 1.38 in [9]; 1.16 in [10]; 0.582 in test [11]. Besides, the composite z-score in [12] was found to be 0.701; in test [13], 1.35; in test [14], 1.51; in the test with Lefty1, 1.29; in test [16] it was 0.701. For the same compound, in test [1], the composite Z-score was 1.4 (inactive). In addition, the z-score in test [15] was -0.0548; in [17] it was -0.775 (inactive).
For the compound `COCCOC(=O)N1C(=O)[C@@]2(c3cc(C#CC4=CCCCC4)ccc31)[C@H](C(=O)NC[C@H](O)c1ccccc1)[C@H]1C(=O)O[C@H](c3ccccc3)[C@H](c3ccccc3)N1[C@@H]2c1ccc(O)cc1`, the composite z-score was found to be 0.112 with Albumin (Bos taurus); 0.184 in test [2]; 0.103 in test [3]; 0.521 in test [4]; 0.824 in [5]; 0.992 in test [6]. Besides, the composite z-score with Sam68 (KHDRBS1) amounted to 1.29; in [7], 1.12; in [8], 1; in test [9], 0.0524; in test [10], 1.19; in test [11] it was 0.703. Also, the composite z-score came out at 0.86 in test [12]; 1.32 in test [13]; 1.32 in [14]; 0.861 in the test with Lefty1; 0.845 in [16]. Further, the composite Z-score in test [1] is 0.0886 (inactive). For the same compound, the z-score in test [15] is -1.23; in test [17] it was -1.31 (inactive).
